Data on 6 compounds can be found in PubChem BioAssay (Tox21).

Inconclusive results are not listed. Activity calls are given as the source filed them. Unless noted, the call rests on the fitted dose curve.

Test [1] concerns the target Gonadotropin-releasing hormone receptor (Homo sapiens) (UniProt P30968). Nature of the test: Human gonadotropin-releasing hormone receptor (GnRHR) small molecule agonists, calcium flux assay in GnRHR-HEK293 cells (AID 1920063). Further: nearly all actives have a fitted effect of over 35% in size. The procedure, abridged:
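HEK293 cells stably expressing human GnRHR were dye-loaded for 1 h at 37 C. Compound was added in agonist mode and fluorescence (Ex/Em 480/540) recorded kinetically for 3 min. Fifteen concentrations, triplicates.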
(A change in cytosolic calcium serves as a functional read-out for many receptors and channels.)

For test [2], the target named is KiSS-1 receptor (Homo sapiens) (UniProt Q969F8). Nature of the test: Human kisspeptin (KISS1R) small molecule agonists, calcium flux assay in KISS1R-HEK293 cells (AID 1920064; active means well fitted activation curve with a large enough effect in the repeat runs). The procedure, abridged:
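HEK293 cells stably expressing human KISS1R were loaded with calcium dye for 1 h at 37 C, then given compound; fluorescence (Ex/Em 480/540) was read kinetically for 3 min. Fifteen concentrations, triplicate.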

A short description of test [3]: G protein-coupled receptor (GPCR) small molecule agonists, calcium flux assay: HEK293 wild type cell line counter screen (AID 1920065). The procedure, abridged:
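Wild-type HEK293 cells plated 18 h, loaded with calcium dye 1 h at 37 C, then compounds added in agonist mode (ATP as positive control). Kinetic fluorescence Ex/Em 480/540 recorded 3 min at 1 sec intervals; 15 concentrations, triplicate.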

Test [4] is described as follows: p53 small molecule agonists, cell-based qHTS assay with human liver microsomes (AID 1963577).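 Further: p53 response element beta-lactamase reporter cells with liver microsomes plus NADPH.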 The procedure, abridged: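 p53RE-bla cells; 5 h settle, 37 C/5% CO2; cpd + HLM 0.5 mg/mL + NADPH 0.5 mg/mL (final); 16 h 37 C; LiveBLAzer 2 h RT dark; fluorescence readout.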
A general note: Quantitative high-throughput screening tests each substance at several concentrations.

The nature of test [5]: p53 small molecule agonists, cell-based qHTS assay with rat liver microsomes (AID 1963578). The procedure, abridged:
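Rat liver microsome activation: microsomes 0.5 mg/mL, NADPH 0.5 mg/mL final; p53RE-bla cells, 16 h 37 C; LiveBLAzer readout, 2 h RT dark.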

Test [6] is described as follows: p53 small molecule agonists, cell-based qHTS assay with human liver microsomes: qHTS cell viability counter screen (AID 1963579). Further: nearly all actives have a fitted effect of over 45% in size. The procedure, abridged: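 Luminescent CellTiter-Glo read-out, 30 min at room temperature, gauged cytotoxicity in p53RE-bla cells exposed 16 h at 37 C to DMSO-dissolved compounds with metabolic activation by human liver microsomes and NADPH, each 0.5 mg/mL final.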

A short description of test [7]: p53 small molecule agonists, cell-based qHTS assay with rat liver microsomes: qHTS cell viability counter screen (AID 1963580). Further: nearly all actives have a fitted effect of over 45% in size. The essentials: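 p53RE-bla HCT-116 cells (4,000/well) rested 5 h at 37 C, then given Tox21 compounds in DMSO with rat liver microsomes (0.5 mg/mL final) plus NADPH (0.5 mg/mL final) for 16 h at 37 C. Viability read by CellTiter-Glo luminescence after 30 min at room temperature.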

The nature of test [8]: p53 small molecule agonists, cell-based qHTS assay: qHTS cell viability counter screen (AID 1963581). Further: nearly all actives have a fitted effect of over 45% in size. The essentials:
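p53RE-bla HCT-116 cells, compounds added 5 h after plating and incubated 16 h at 37 C. Cytotoxicity measured in the same wells as intracellular ATP by CellTiter-Glo luminescence after 30 min at room temperature.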

Test [9] can be described thus: p53 small molecule agonists, cell-based qHTS assay (AID 1963582; active means well fitted activation curve with a large enough effect in the signal ratio in the repeat runs, not every such curve was filed as active; the % refers to the signal ratio). The procedure, abridged: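 p53RE-bla reporter cells, compounds added in DMSO after 5 h plating, incubated 16 h at 37 C. Beta-lactamase read via 2 h room-temperature LiveBLAzer B/G FRET substrate, fluorescence intensity.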
Test [10] has as its target 5-hydroxytryptamine receptor 2A (Homo sapiens) (UniProt P28223). The test can be described thus: 5-hydroxytryptamine receptor 2A (HTR2A) small molecule antagonists, cell-based qHTS assay (AID 1963586). Further: nearly all actives have a fitted effect of over 45% in size. Further: potency means the concentration at half of the fitted maximal effect. The procedure, abridged:
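Antagonist-mode intracellular calcium assay: DOI (4 nM) added after 5 min compound pre-incubation at room temperature to dye-loaded HTR2A-CHO cells. Fluorescence followed for 3 min, sampled every second.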

The target is the same in test [11]. The test can be described thus: 5-hydroxytryptamine receptor 2A (HTR2A) small molecule agonists, cell-based qHTS assay (AID 1963587). Further: nearly all actives have a fitted effect of over 30% in size. The procedure, abridged: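 HTR2A-CHO cells, plated 18 h at 37 C/5% CO2, dye-loaded 1 h at 37 C; compounds in DMSO added by pin tool (agonist mode). Intracellular calcium flux read as kinetic fluorescence on FDSS over 2 min at 1 s intervals.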

In test [12] the target is Muscarinic acetylcholine receptor M1 (Homo sapiens) (UniProt P11229). Nature of the test: Cholinergic receptor muscarinic 1 (CHRM1) small molecule antagonists, cell-based qHTS assay (AID 1963588). Further: nearly all actives have a fitted effect of over 40% in size. The essentials: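 CHRM1-CHO calcium-flux assay, antagonist mode. Cells were seeded 18 h, dye-loaded 1 h at 37 C and given compound for 5 min at RT, then acetylcholine was added at 50nM. FDSS fluorescence was read 3 min; 15 concentrations, three runs.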
Muscarinic acetylcholine receptor M1 (Homo sapiens), sequence (P11229 whole entry, looked up): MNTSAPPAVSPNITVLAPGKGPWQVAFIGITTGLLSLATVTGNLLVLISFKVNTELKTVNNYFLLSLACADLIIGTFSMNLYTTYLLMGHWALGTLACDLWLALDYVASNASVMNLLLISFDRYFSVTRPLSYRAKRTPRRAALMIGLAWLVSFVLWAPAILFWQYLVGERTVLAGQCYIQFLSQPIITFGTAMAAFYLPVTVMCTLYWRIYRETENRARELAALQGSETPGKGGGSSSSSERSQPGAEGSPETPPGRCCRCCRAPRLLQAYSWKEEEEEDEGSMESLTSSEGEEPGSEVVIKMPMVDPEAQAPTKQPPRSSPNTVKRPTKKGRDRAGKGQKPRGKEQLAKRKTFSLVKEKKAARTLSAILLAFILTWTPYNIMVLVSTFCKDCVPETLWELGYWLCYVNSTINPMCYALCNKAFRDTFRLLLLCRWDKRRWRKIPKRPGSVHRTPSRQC

Test [13] shares this target. Nature of the test: Cholinergic receptor muscarinic 1 (CHRM1) small molecule agonists, cell-based qHTS assay (AID 1963589). Further: nearly all actives have a fitted effect of over 35% in size. The procedure, abridged:
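CHO cells stably expressing human CHRM1 were loaded with calcium dye for 1 h at 37 C, then compound was added in agonist mode. Intracellular calcium fluorescence was followed kinetically at 1 s intervals. Fifteen concentrations were tested in three independent runs.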

Test [14] in a line: cAMP Responsive Elements (CRE) small molecule agonists, cell-based qHTS assay (AID 1963590). The procedure, abridged: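 CRE-bla HEK 293T cells, 2,000/well in DMEM with 10% dialyzed FBS and 25 mM HEPES, pre-incubated 18 h at 37 C, then exposed to compound 3 h at 37 C. Beta-lactamase reporter read with LiveBLAzer B/G FRET substrate after 2 h at room temperature.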
Test [15] can be described thus: cAMP Responsive Elements (CRE) small molecule antagonists, cell-based qHTS assay (AID 1963591; active means well fitted inhibition curve with a large enough effect in the signal ratio in the repeat runs, not every such curve was filed as active; the % refers to the signal ratio). The procedure, abridged: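 CRE-bla HEK293T cells plated 18 h, then given compound plus NKH477 at 0.25 uM final for 3 h at 37C. Beta-lactamase reporter read with LiveBLAzer B/G FRET substrate after 2 h at room temperature.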
The target in test [16] is Beta-2 adrenergic receptor (Homo sapiens) (UniProt P07550). The test can be described thus: Adrenergic beta2 receptor (ADRB2) small molecule antagonists, cell-based qHTS assay (AID 1963592). Further: series mostly up to about 92 µM; nearly all actives have a fitted effect of over 50% in size. The essentials:
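Cells (CHO, stable ADRB2 overexpression) incubated 18-20hr at 37C; compounds added from DMSO; agonist mix (1nM isoproterenol, 100uM IBMX, 25uM Ro-20-1724) added; 0.5hr RT; d2-cAMP and anti-cAMP-cryptate added; 1hr RT; 665/615 nm read.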

For test [17], the target named is D(2) dopamine receptor (Homo sapiens) (UniProt P14416). The test can be described thus: Dopamine D2 receptor (DRD2) small molecule agonists, cell-based qHTS assay (AID 1963594). Further: nearly all actives have a fitted effect of over 35% in size. The essentials: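 HEK293 cells stably expressing DRD2 were cultured 24 h at 37 C, then given Ro20-1724 (0.1 mM final) and compounds for 10 min at room temperature. NKH477 (200nM) was then added for 30 min. cAMP was read by HTRF.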
D(2) dopamine receptor (Homo sapiens), sequence (P14416 whole entry, looked up): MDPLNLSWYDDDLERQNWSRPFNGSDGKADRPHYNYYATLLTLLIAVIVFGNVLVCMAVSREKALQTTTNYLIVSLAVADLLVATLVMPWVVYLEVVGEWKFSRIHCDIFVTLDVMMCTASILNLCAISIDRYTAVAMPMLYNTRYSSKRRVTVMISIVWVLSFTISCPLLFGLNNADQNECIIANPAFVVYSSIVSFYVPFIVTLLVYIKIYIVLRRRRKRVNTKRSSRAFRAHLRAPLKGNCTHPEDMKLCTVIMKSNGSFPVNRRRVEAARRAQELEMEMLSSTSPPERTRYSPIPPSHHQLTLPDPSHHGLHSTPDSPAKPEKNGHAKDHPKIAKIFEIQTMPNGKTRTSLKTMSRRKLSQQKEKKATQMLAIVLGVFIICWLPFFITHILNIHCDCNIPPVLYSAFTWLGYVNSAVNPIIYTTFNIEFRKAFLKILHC

Test [18] shares this target. Nature of the test: Dopamine D2 receptor (DRD2) small molecule antagonists, cell-based qHTS assay (AID 1963595; active means well fitted inhibition curve with a large enough effect in the signal ratio in the repeat runs, with a control signal flat; the % refers to the signal ratio). The essentials:
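Antagonist mode in DRD2-HEK293 cells: after compound addition with 0.1 mM Ro20-1724, cells received quinpirole (12 nM) and NKH477 (200 nM) for 30 min at room temperature; HTRF cAMP read after 1 h detection.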

Test [19] addresses Beta-2 adrenergic receptor (Homo sapiens) (UniProt P07550). The test can be described thus: Adrenergic beta2 receptor (ADRB2) small molecule agonists, cell-based qHTS assay (AID 1963593).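 Further: CHO cells stably overexpressing human ADRB2.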 The procedure, abridged: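 CHO cells stably over-expressing ADRB2 were plated overnight at 37C, then dosed with compounds plus a stimulation mix containing 100uM IBMX and 25uM Ro-20-1724 for 0.5hr at room temperature. cAMP was measured by HTRF competition, 1hr.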

5-hydroxytryptamine receptor 2A (Homo sapiens), sequence (P28223 whole entry, looked up): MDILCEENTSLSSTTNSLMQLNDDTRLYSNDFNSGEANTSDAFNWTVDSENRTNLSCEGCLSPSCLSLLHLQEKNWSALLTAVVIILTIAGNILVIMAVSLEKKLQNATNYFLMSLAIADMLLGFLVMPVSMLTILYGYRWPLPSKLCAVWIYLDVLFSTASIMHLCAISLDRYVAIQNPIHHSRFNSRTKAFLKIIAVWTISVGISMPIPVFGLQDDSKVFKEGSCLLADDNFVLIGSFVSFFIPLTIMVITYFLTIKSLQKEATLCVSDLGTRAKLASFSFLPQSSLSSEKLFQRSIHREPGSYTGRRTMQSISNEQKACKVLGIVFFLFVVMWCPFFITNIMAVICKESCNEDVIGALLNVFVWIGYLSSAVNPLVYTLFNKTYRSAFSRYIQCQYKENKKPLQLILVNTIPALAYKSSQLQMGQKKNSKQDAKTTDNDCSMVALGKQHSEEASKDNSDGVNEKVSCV
KiSS-1 receptor (Homo sapiens), sequence (Q969F8 whole entry, looked up): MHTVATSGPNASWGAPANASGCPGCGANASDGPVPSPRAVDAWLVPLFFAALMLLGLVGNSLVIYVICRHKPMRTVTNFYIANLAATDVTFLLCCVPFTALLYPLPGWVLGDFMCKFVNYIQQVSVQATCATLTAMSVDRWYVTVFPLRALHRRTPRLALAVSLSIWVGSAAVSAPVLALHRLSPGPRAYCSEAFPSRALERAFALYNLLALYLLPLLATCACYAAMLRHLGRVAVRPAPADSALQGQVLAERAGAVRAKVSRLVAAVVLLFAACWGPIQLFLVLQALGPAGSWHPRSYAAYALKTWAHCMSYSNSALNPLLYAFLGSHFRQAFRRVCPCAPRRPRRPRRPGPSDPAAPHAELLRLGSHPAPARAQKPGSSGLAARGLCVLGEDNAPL
Gonadotropin-releasing hormone receptor (Homo sapiens), sequence (P30968 whole entry, looked up): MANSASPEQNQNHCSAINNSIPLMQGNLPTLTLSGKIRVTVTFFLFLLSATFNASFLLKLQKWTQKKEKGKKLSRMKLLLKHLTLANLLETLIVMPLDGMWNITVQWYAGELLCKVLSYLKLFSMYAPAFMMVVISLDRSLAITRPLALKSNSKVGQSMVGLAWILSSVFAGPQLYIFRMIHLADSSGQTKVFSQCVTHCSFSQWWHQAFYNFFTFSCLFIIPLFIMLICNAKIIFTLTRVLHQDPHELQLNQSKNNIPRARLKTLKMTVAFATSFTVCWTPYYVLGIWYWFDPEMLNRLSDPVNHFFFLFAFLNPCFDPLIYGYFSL
Beta-2 adrenergic receptor (Homo sapiens), sequence (P07550 whole entry, looked up): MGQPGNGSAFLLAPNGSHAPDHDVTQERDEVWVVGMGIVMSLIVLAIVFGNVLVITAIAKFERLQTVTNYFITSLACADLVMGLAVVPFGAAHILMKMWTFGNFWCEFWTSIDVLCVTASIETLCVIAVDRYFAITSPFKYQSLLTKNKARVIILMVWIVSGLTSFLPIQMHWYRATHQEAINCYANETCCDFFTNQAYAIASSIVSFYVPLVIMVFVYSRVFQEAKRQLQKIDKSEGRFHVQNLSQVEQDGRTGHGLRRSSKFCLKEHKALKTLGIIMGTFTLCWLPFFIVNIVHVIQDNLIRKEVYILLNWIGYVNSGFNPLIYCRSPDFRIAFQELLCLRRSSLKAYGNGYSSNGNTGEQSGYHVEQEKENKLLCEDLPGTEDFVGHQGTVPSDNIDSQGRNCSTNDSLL

Regarding `c1ccc2cnncc2c1`, the Potency result in [1], in [2], in test [3], in test [4], in test [5] and in [6] was “inactive” throughout. Besides, the Potency result in [7], in test [8], in [9], in test [10], in test [11] and in [12] was “inactive” in each case. Further, the Potency entry in [13], in test [14], in test [15], in test [16], in [17] and in test [18] was “inactive” throughout.
Turning to `CCCCCCCCCOS(=O)(=O)O`, the Potency entry in test [1], in [2], in [3], in test [4], in test [5] and in test [6] was “inactive” each time. Further, the Potency entry in test [7], in test [8], in test [9], in test [10], in test [11] and in [12] was “inactive” in each case. Besides, the Potency result in test [13], in test [14], in test [15], in [19], in test [17] and in test [18] was “inactive” throughout.
Turning to `O=S(O)CO`, the Potency entry in test [1], in test [2], in test [3], in [4], in [5] and in test [6] was “inactive” throughout. The Potency result in [7], in test [8], in test [9], in test [10], in [11] and in test [12] was “inactive” in each case. Also, the Potency entry in [13], in test [14], in [15], in test [16], in [19] and in [17] was “inactive” in each case. Also, the Potency entry in test [18] was “inactive”.
In the case of `COC(=O)c1cc(Cl)c(NC(C)=O)cc1OC`, the Potency entry in test [1], in test [2], in test [3], in [4], in test [5] and in test [6] was “inactive” in each case. Further, the Potency entry in [7], in test [8], in test [9], in [10], in [11] and in test [12] was “inactive” in each case. Further, the Potency entry in test [13], in test [14], in [15], in test [16], in [17] and in [18] was “inactive” each time.
Take `CCC(COC(=O)CCS)(COC(=O)CCS)COC(=O)CCS`: the Potency result in test [1], in [2], in test [3], in test [4], in test [5] and in test [6] was “inactive” each time. The Potency entry in [7], in [8], in test [9], in test [10], in test [11] and in test [12] was “inactive” each time. The Potency entry in test [13], in test [14], in test [15], in [16], in test [17] and in [18] was “inactive” in each case.
Regarding `CC(C)CCCCCOC(=O)CS`, the Potency result in [1], in test [2], in [3], in test [4], in [5] and in [6] was “inactive” each time. For the same compound, the Potency entry in test [7], in test [8], in test [9], in test [11], in [12] and in [13] was “inactive” throughout. The Potency result in test [15], in test [16], in [19], in test [17] and in [18] was “inactive” in each case. For the same compound, the Potency in test [10] was 1.88 µM (active).
